The results in this text go back to the supplement of paper PMC6555819.

This experiment has as its system PPARg:RXRa DBDmut IVT, anti-RXR (DBD mutation: RXRa K156A/R161A, NR concentration 270 nM, RXRa partner concentration 90 nM). As to the kind of experiment: PBM binding z-score (relative to random genomic background probes); higher = stronger binding; sequences stand for … in GC…GCGATTGACAGCGTAGAATGAAGG
Put shortly:
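Antibodies against each partner of ligand-free nuclear receptor dimers (one per run) detected binding on custom Agilent 4×180K protein-binding microarrays after 1 h incubation. The double-stranded probes had 34-nt variable regions carrying direct-repeat seeds, single-nucleotide variants, half-site ablations and random human genomic background sequences. Binding z-scores, from regression-normalized fluorescence, use the random background probes as reference.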
For GATACAGGGTCAGCTAGAGGCCTGAGTATGGAAA, the PBM binding z-score is 1.41.
For CTCGAAAGGTCGTGCTCAGGTGAGCATACCAAAC the value was 0.762.
For the sequence CGTCCAAGGTCAAAGGTCAGTGAGGAGATGACGG, the PBM binding z-score turned out to be 4.27.
For GATGCTAGGTCAACTGATGGTCAGCTAAAGCTCG the value was 3.82.
For AGATTGAGGTTATTAAGATCAGGGAATTGCGGTC the value was 2.3.
For CGTCCAAGGCCAATGCTAGGTCAGTGAAAGCATT the value was -0.0283.
As to GAAACAGGGTCAAGGCCAGAGTACGCGTATTGAT, the PBM binding z-score was found to be 4.14.
For CCGCCTAGGTCAGGGCCAGTATAGGAGGAACGTT the value was 0.73; for CCGAGTAGGTTAGGGGGCATTCAGGCAACGGTGA, 2.55; for ACTCGGAGGACAACGGTCAGAGCTACGCCAGTGA, 0.208.
For CGTCAAAGTTCAACTAAGGTAACGTACAGCACGC the value was 0.621; for GCGACTGGGGCATCAGCAGGTTACAATAACTTAA, 3.24; for TCTCGGAAGACACGAAAGGTCAGAGCTCGACATC, 2.
For TCGAGAAGGTTAGTCGGGGCATTCAGCCAACATA the value was 1.32; for AGAATGAGGTTATACGTAGATCAGGGAGGAAAGT, 3.75; for ATATGTAGGTTATCGGGCCATTCAGTTTGCGCAT, 7.31.
TATACAGGGTAAAAGGCCAGAGTACGAATGTCGA came in with a PBM binding z-score of 1.68.
For CCTGCTAGGTAAATGGTCAGCTAAAGCAGCTCGC the value was 1.07.
In turn, TCTAATTGGTCAAAGGTCACACACTCGAAATGCG had a PBM binding z-score of 3.57.
For TCATATAGGTTAATGCTAGGTGAAAGTCCGATCT the value was 4.99.
For TAGCCTAGGTCAGATCGGCCCAGTATACGCTATA the value was 0.85.
Consider CAAACTAGGTAACAGAGGTCAAAGTCCGTGCGTA, for which the PBM binding z-score came to 6.99.
For CCTTACGGGTCACTGACAGGTTACAGCATTTGGA the value was 3.39; for CCAGACAGGTGAAAAGTAACTCAGTCTGGTACGC, 1.47.
For ATCTCTAGGTAACCAAGATCAGTGAATGCCGAAC the value was 2.88; for CCTACTGAGCCAAAGGTCATTGATTCCAATGCTC, 1.79.
GCGACTGGGGCATCAGAAGGTTACCATAACTTAA had a PBM binding z-score of 3.59.
For ATCTATAGGTAACCAAGTTCAGTGAATGCCGAAC the value was 2.37; for CCAGACAGGTGAGAAGGCAACTCAGCCTCGATTA, 0.42.
In turn, CCAGTCAGGTGAGAAGGTAACTCAGCCTCGATTA returned a PBM binding z-score of 1.41.
TCGACTAGGTTAGTCGGGGCATTCAGCCAACATA came in with a PBM binding z-score of 2.49.
For CGTCCAAGTTCAACTAAGGTAACGTAAAGCACGC the value was 0.15; for AATACAGGGGCACTAGGCCAGAGTAGGTACGAAT, 2.1.
With CCTGCTAGGTCATGGACAGCTAATCTACAGTATG, the PBM binding z-score is 4.72.
For GCTAGTTGGGCAGTAAAAGGTCACACACCGGTCG the value was 0.484.
For TCAGACGGGTGAAGGTAACTCAGGTACGCAGTCG the value was 1.98.
Take ATCTCTAGGTACGACTCAGTTCAGTGAAGAACGC: the PBM binding z-score was found to be 0.59.
For GCGACTGGGGCATAGCAGGTTACCATAAGGTTGG the value was 3.87; for CGTCAAAGTTCAACTAAGGTAACGTAAAGCACGC, 0.3.
For TCAGACAGGTGAACGTAACTCAGGTACGCAGTCG the value was 2.71.
